According to PubChem BioAssay (NCATS):
Inconclusive results are not listed. The source made the active and inactive calls. Calls come from the whole dose curve; as a rule, active = well fitted cell-killing curve with a large enough effect; inconclusive = small, poorly fitted or top-dose-only effect, or effect the other way; inactive = no such curve, though single readings can be large or run the other way.

Assay: Quantitative High-Throughput drug screen in 47 multiple myeloma cell lines against the NCATS MIPE library collection: MMM1_PLB cell viability assay (AID 1918976); note: nearly all actives have a fitted effect of over 35% in size
Conditions: MMM1 myeloma cells viability, CellTiter-Glo, 48 h; series mostly up to 45.8 µM
Description: PI: Beverly A. Mock Ph.D.
Laboratory of Cancer Biology and Genetics,
Center for Cancer Research, National Cancer Institute,
National Institute of Health, Bethesda, Maryland
Drug resistance and disease progression are common in multiple myeloma (MM) patients, underscoring the need for new therapeutic combinations. […] We hypothesized that effective combinations would reduce MYC expression and enhance p16 activity. […] These preclinical data identify potentially useful drug combinations for evaluation in drug-resistant MM and reveal potential mechanisms of combined drug sensitivity.
Described herein is the primary MIPE qHTS used to cherrypick compounds. Validated compounds were then further tested for potential synergistic activiy.
[1] Peat TJ, Gaikwad SM, Dubois W, Gyabaah-Kessie N, Zhang S, Gorjifard S, Phyo Z, Andres M, Hughitt VK, Simpson RM, Miller MA, Girvin AT, Taylor A, Williams D, D'Antonio N, Zhang Y, Rajagopalan A, Flietner E, Wilson K, Zhang X, Shinn P, Klumpp-Thomas C, McKnight C, Itkin Z, Chen L, Kazandijian D, Zhang J, Michalowski AM, Simmons JK, Keats J, Thomas CJ, Mock BA. Drug combinations identified by high-throughput screening promote cell cycle transition and upregulate Smad pathways in myeloma. Cancer Lett. 2023 Aug 1;568:216284. doi: 10.1016/j.canlet.2023.216284. Epub 2023 Jun 24. PMID: 37356470; PMCID: PMC10408729.
SEQUENCE No. (e.g., 1, 2, 3, etc.); […] (e.g., Cells, Incubation, Reagent, etc.); VALUE and DESCRIPTION.
1; Cells; 5 uL; white, solid bottom 1536-well Greiner assay plate.
2; Compounds; 23 nL; Kalypsis pin tool (Wako USA) equipped with a 1536-well pin head to transfer to the assay plates.
3; Incubation; 48 hours; 37C incubation.
4; Reagent;5uL; CellTiter Glo (Promega).
5; Detector; 425V; Luminescence; Viewlux PerkinElmer.
NOTES (numbers refer to Sequence numbers above)
1. The cell-based screening methods employed in this study were like those previously published. Briefly, the corresponding myeloma cell lines were screened in 1,536-well plates with 500 cells, 5-uL per well for inhibition of cell viability (assessed by measuring ATP levels with CellTiterGlo).
2. NCATS MIPE 4.0 library of approved and investigational drugs were added using the Kalypsis pin tool. Wells treated with DMSO only for 100% viability and media only for 0% viability were used as controls.
3. The assay plates were covered and incubated for 48 hours in a 37C, 5% CO2 incubator with controlled humidity.
4. After 48 hours, CellTilter-GloTM luminescent substrate mix (Promega) reagent was added to the assay plate and plates we incubated for 5 min at room temperature.
5. Signal was measured as median relative luminescence units on a ViewLux (PerkinElmer) multiplate reader.
[1] Heske CM, Davis MI, Baumgart JT, Wilson K, Gormally MV, Chen L, Zhang X, Ceribelli M, Duveau DY, Guha R, Ferrer M, Arnaldez FI, Ji J, Tran HL, Zhang Y, Mendoza A, Helman LJ, Thomas CJ. Matrix Screen Identifies Synergistic Combination of PARP Inhibitors and Nicotinamide Phosphoribosyltransferase (NAMPT) Inhibitors in Ewing Sarcoma. Clin Cancer Res. 2017 Dec 1;23(23):7301-7311. doi: 10.1158/1078-0432.CCR-17-1121. Epub 2017 Sep 12. PMID: 28899971; PMCID: PMC6636827.
Potency is the fitted concentration of half-maximal effect.

SMILES | Potency
CN(C)CCC=C1c2ccccc2C=Cc2ccccc21 | 4.18 µM (active)
NC(=O)NO | 2.09 µM (active)
CN1C2CCC1CC(OC(=O)C(CO)c1ccccc1)C2 (stereo not given) | inactive
CC(CCc1ccc(O)cc1)NCCc1ccc(O)c(O)c1 (stereo not given) | 10.5 µM (active)
Clc1ccccc1C(c1ccccc1)(c1ccccc1)n1ccnc1 | 23.5 µM (active)
O=C1c2c(O)ccc(O)c2C(=O)c2c(NCCNCCO)ccc(NCCNCCO)c21 | 1.48 µM (active)
CC1(CN2CCC(n3c(=O)[nH]c4ccccc43)CC2)OCc2ccccc2-n2cccc21 (stereo not given) | 5.9 µM (active)
CCc1cccc2c3c([nH]c12)C(CC)(CC(=O)O)OCC3 (stereo not given) | 4.18 µM (active)
CCCCc1oc2ccccc2c1C(=O)c1cc(I)c(OCCN(CC)CC)c(I)c1 | 18.7 µM (active)
C[C@@H]1CC(=O)NN=C1c1ccc(NN=C(C#N)C#N)cc1 | 18.7 µM (active)
CC1COc2c(N3CCN(C)CC3)c(F)cc3c(=O)c(C(=O)O)cn1c23 (stereo not given) | 11.8 µM (active)
NC(CO)C(=O)NNCc1ccc(O)c(O)c1O (stereo not given) | 7.43 µM (active)
O=C(Nc1ccc([N+](=O)[O-])cc1Cl)c1cc(Cl)ccc1O | 0.743 µM (active)
Cc1ccc(C(=O)Nc2ccc(S(=O)(=O)O)c3cc(S(=O)(=O)O)cc(S(=O)(=O)O)c23)cc1NC(=O)c1cccc(NC(=O)Nc2cccc(C(=O)Nc3cc(C(=O)Nc4ccc(S(=O)(=O)O)c5cc(S(=O)(=O)O)cc(S(=O)(=O)O)c45)ccc3C)c2)c1 | 0.0372 µM (active)
CN(C)CCCN1c2ccccc2CCc2ccc(Cl)cc21 | 20.9 µM (active)
CC[C@@]1(O)C(=O)OCc2c1cc1n(c2=O)Cc2cc3c(CN(C)C)c(O)ccc3nc2-1 | 18.7 µM (active)
NCCc1cnc[nH]1 | 0.0132 µM (active)
CC(C)(Oc1ccc(C2CC2(Cl)Cl)cc1)C(=O)O (stereo not given) | inactive
O=C1Cc2cc(CCN3CCN(c4nsc5ccccc45)CC3)c(Cl)cc2N1 | 23.5 µM (active)
Clc1ccc2c(c1)C(N1CCNCC1)=Nc1ccccc1O2 | 16.6 µM (active)

SMILES | Potency
N[C@@H](Cc1c[nH]c2ccc(O)cc12)C(=O)O | 18.7 µM (active)
COc1ccccc1N1CCN(CC(O)COc2cccc3ccccc23)CC1 (stereo not given) | 6.62 µM (active)
COc1cc2nc(N3CCN(C(=O)C4COc5ccccc5O4)CC3)nc(N)c2cc1OC (stereo not given) | 20.9 µM (active)
CCOC(=O)C(C)(C)Oc1ccc(Cl)cc1 | 7.43 µM (active)
CC(C(=O)O)c1cccc(C(=O)c2ccccc2)c1 (stereo not given) | 0.833 µM (active)
NCCCCCC(=O)O | 0.296 µM (active)
CN1CCN2c3ccccc3Cc3ccccc3C2C1 (stereo not given) | 20.9 µM (active)
Fc1ccc([C@@H]2CCNC[C@H]2COc2ccc3c(c2)OCO3)cc1 | 14.8 µM (active)
CCC1(C)CC(=O)NC1=O (stereo not given) | inactive
CC(C)NCC(O)c1ccc(O)c(O)c1 (stereo not given) | 7.43 µM (active)
CN1CCN(CCCN2c3ccccc3Sc3ccc(Cl)cc32)CC1 | 26.4 µM (active)
CNCCCC12CCC(c3ccccc31)c1ccccc12 | 20.9 µM (active)
NC12CC3CC(CC(C3)C1)C2 | inactive
OCCN(CCO)c1nc(N2CCCCC2)c2nc(N(CCO)CCO)nc(N3CCCCC3)c2n1 | 23.5 µM (active)
CC#C[C@]1(O)CC[C@H]2[C@@H]3CCC4=CC(=O)CCC4=C3[C@@H](c3ccc(N(C)C)cc3)C[C@@]21C | 4.18 µM (active)
CCOC(=O)c1ncn2c1CN(C)C(=O)c1cc(F)ccc1-2 | 6.62 µM (active)
O=c1[nH]cc(F)c(=O)[nH]1 | 5.9 µM (active)
CN(C)C(=O)C(CCN1CCC(O)(c2ccc(Cl)cc2)CC1)(c1ccccc1)c1ccccc1 | 16.6 µM (active)
Clc1ccc(C(c2ccccc2Cl)C(Cl)Cl)cc1 (stereo not given) | 20.9 µM (active)
Nc1nc2c(ncn2COC(CO)CO)c(=O)[nH]1 | 23.5 µM (active)
